# TrxR1 substrate: is turned over as a substrate by rat TrxR1. purified TrxR1 substrate turnover, NADPH consumption readout. 390,000 compounds, 0.01% hits. O89049. Potency, µM (top dose mostly 114 µM), inactives show at the highest dose activity change, negative = substrate turnover; also: nearly all actives have a fitted effect of over 50% in size
#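 Rat TrxR1, dispensed at 90 nM, was prereduced with 400 uM NADPH (final) for 5 min at ~22 deg C, then incubated with compound 15 min before 400 uM selenite. A first-read NADPH fluorescence drop versus no-compound background flagged substrates.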
# Sfp PPTase inh: blocks B. subtilis Sfp PPTase activity. Biochemical Sfp PPTase activity, qHTS. 310,000 compounds, 3.5% hits. Potency, µM, inactives show largest response in the series, negative = inhibition, actives largely listed as inhibitors. Q9F4F7;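 also: the enzyme is Sfp with the accession as filed and its product quenches rhodamine fluorescence; 0% = enzyme reaction without inhibitor and -100% = no enzyme wells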
#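 Compounds were incubated with enzyme (final 15 nM) for 15 min at room temperature before substrate addition started the reaction. Fluorescence at 525 nm excitation, 598 nm emission was recorded immediately and after 30 minutes.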
# mIDH1 inhibitor: human IDH1 R132H inhibition; IDH1-R132H enzyme, NADPH consumption, diaphorase/resazurin fluorescence; Potency, µM (series often up to 76.6 µM), for the others: top-dose activity change, negative = inhibition, actives largely listed as inhibitors; 390,000 compounds, 0.093% hits; AID 602179; also: nearly all actives have a fitted effect of over 65% in size
#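 IDH1-R132H (0.5 ug/mL) preincubated 30 min with compound, then NADPH (0.016 mM) and alpha-KG (2 mM) added; 80 min at RT, pH 7.5. Remaining NADPH coupled via diaphorase/resazurin to fluorescence (540/590 nm); concentration-response curves normalized to no-enzyme control.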
# rTrxR1 inhibitor: blocks rat thioredoxin reductase 1. O89049. recombinant rTrxR1, NADPH fluorescence consumption, selenite substrate. Potency, µM (top dose mostly 114 µM), inactives show top-dose activity change, negative = inhibition, most hits filed as inhibitors. 390,000 compounds, 1% hits. AID 588453; also: nearly all actives have a fitted effect of over 65% in size
#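 Rat TrxR1 (90 nM in the dispensed reagent) was pre-reduced with 400 uM NADPH for 5 min at room temperature, then incubated with compound for 15 min. After 400 uM selenite was added, NADPH fluorescence (Ex 340/Em 450 nm) was followed for 8 min.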
# VDR inhibitor: inhibitors of human vitamin D receptor | P11473 | AID 504847 | Potency, µM, for the others: max response, negative = inhibition, actives largely listed as inhibitors | VDR-SRC2-3 peptide fluorescence polarization, 2 h | 400,000 compounds, 0.93% hits
#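 Reagent solutions, kept cold and dark, are dispensed first; compounds are then pinned in at 23 nl, plates briefly spun, and incubated 2 h at ambient temperature. Inhibition of VDR–SRC2-3 peptide binding is read by fluorescence polarization.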
# PLK1 PBD block: blocks phosphopeptide binding to human PLK1 polo-box domain | Potency, µM, inactives show max response, negative = inhibition, hits mostly inhibitors | 360,000 compounds, 2.8% hits | AID 720504 | Plk1 PBD binding of FITC phosphopeptide, fluorescence polarization | P53350; also: series mostly up to about 57 µM; nearly all actives have a fitted effect of over 65% in size
# Target sequence (P53350 whole entry, looked up, the tested form may be a part): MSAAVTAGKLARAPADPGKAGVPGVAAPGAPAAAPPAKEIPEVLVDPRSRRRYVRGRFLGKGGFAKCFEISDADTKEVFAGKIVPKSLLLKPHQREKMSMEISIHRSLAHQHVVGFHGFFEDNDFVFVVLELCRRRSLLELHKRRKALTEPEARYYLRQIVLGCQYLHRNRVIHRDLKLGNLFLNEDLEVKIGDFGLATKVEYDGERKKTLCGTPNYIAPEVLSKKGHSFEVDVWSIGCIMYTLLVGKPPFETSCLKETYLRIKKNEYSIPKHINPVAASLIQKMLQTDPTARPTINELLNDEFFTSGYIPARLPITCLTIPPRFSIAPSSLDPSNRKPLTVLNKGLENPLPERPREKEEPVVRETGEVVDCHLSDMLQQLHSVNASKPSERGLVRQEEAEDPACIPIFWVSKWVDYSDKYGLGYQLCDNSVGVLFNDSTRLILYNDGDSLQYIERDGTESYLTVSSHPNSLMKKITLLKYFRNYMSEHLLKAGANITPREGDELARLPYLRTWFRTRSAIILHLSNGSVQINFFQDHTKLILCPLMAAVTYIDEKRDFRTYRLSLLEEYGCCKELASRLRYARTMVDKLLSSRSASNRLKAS
# * marks the source's active call; other numbers are inactive results; i = inactive; ? = inconclusive; / = not tested or not shown; [ ] = dose if it differs, or a comment. Rows were chosen to be rich in hits. Some 5.2% of all compounds tested hit in one or more screens of this group. Calls follow the shape of the dose curve; as a rule, active = well fitted curve in the direction sought with a large enough effect; inconclusive = small, poorly fitted or top-dose-only effect, or another doubt; inactive = no such curve, though single readings can be large; an effect the other way counts as inactive or inconclusive. Unless noted, % is scaled to controls: 0 for no effect and ±100 for the full control effect; potency is read from the fitted curve at half-maximal effect.
SMILES,TrxR1 substrate,Sfp PPTase inh,mIDH1 inhibitor,rTrxR1 inhibitor,VDR inhibitor,PLK1 PBD block
COCCNC(=S)N/N=C(\C)CCc1ccc2c(c1)OCO2,4.6%,39.8µM*,3.3%,-11.9%,0.0%,1.8%
CN1CCC(N(C)C(=O)c2ccc(Cl)c(S(=O)(=O)N3CCOCC3)c2)CC1,7.5%,/,1.1%,13.6%,-29.3%,-8.9%
CC(NCc1ccc(N(C)C)cc1)C1CC2CCC1C2 (configuration not stated),-5.6%,3.9%,1.4%,16.5%[57.1 µM],-17.2%,-10.3%
O=C(c1csnn1)N1CCC[C@@]2(CCN(c3ccncc3)C2)C1,/,-2.5%,/,/,70.8µM*,/
O=C(NCC1CCCO1)c1cccc(N2CCCC2=O)c1 (configuration not stated),-6.1%,11.8%,2.0%,2.7%[57.1 µM],0.0%,-5.9%
CC(OC(=O)CSc1ccc([N+](=O)[O-])cc1)C(=O)NCc1ccccc1 (configuration not stated),0.3%[57.1 µM],/,10.0%,0.3%[57.1 µM],79.4µM*,4.74µM*
COC(=O)/C=C/c1cc(O)ccc1O,/,50.1µM*,/,/,-6.1%,/
Cc1cc(Cl)ccc1OCCCC(=O)N1CCN(S(=O)(=O)c2ccccc2)CC1,-2.9%,/,3.0%,-0.3%,-9.5%,-4.0%
Cc1ccc(S(=O)(=O)c2c(C)cc(C)nc2Cl)c(C)c1,-2.9%,6.3%,20.0%,7.3%,-3.4%,-1.6%
Cc1c(C(=O)NN2CCOCC2)nn(-c2ccc(Cl)cc2Cl)c1-c1ccc(I)cc1,/,-10.6%,/,/,-14.2%,/
O=C(c1cc2cc(Br)ccc2o1)N1CCCC1,-0.6%,19.8%,2.9%,10.6%,?,26.7µM*
COc1ccc(NC(=O)CN2CCN(Cc3ccccc3Cl)S2(=O)=O)cc1Cl,5.6%,/,-5.3%,21.7%,-10.9%,/
Cc1cc(NC(=O)CSc2nnnn2-c2ccccc2)no1,4.7%,3.1%,-0.3%,11.4%,16.8%,-1.5%
CO/N=C/C(=N\Nc1ccc(OC)cc1)C(=O)c1ccc(F)cc1,8.1%[57.1 µM],-9.3%,3.0%,17.2%[57.1 µM],1.2%,23.8µM*
Oc1ccc(-c2csc(Nc3ncccn3)n2)c(O)c1,4.4%[57.1 µM],50.1µM*,-1.6%,10.4%[57.1 µM],-1.6%,-4.5%
CC(C)(C)NC(=O)C1c2ccccc2OCC(=O)N1CCCN1CCOCC1 (configuration not stated),/,/,/,/,/,3.9%
Cc1ccc(/C=N/NC(=O)c2nnn(-c3nonc3N)c2CNc2ccccc2)cc1,4.6%[57.1 µM],16.3%,3.4%,21.5%[57.1 µM],?,18.9µM*
O=[N+]([O-])c1ccc(NC(=S)NCc2ccc(F)cc2)cc1,-22.0%,-9.4%,-10.2%,?,13.0%,-29.7%
CCC[C@H](NC(C)=O)C(=O)N[C@H]1CC(=O)ONCCCC[C@@H](C(N)=O)NC(=O)[C@H](Cc2c[nH]c3ccccc23)NC(=O)[C@H](CCCN=C(N)N)NC(=O)[C@@H](Cc2ccc3ccccc3c2)NC(=O)[C@H](Cc2cnc[nH]2)NC1=O,/,12.7%,/,/,5.9%,/
Cc1ccc(NC2=CC(=O)C(=O)c3ccccc32)cc1,0.7%[57.1 µM],-18.7%,11.8%,-1.2%[57.1 µM],-14.5%,-8.7%
CC(=O)OC1CC2(C)C(CCC2(O)C(C)=O)C2CCC3C(Cl)C(=O)CCC3(C)C12 (configuration not stated),-2.1%[2.29 µM],/,-0.1%,0.7%[2.29 µM],12.3%,-2.2%
COc1ncc2nc(CCc3ccccc3)c(=O)n(Cc3ccc(F)cc3)c2n1,/,?,/,/,-17.5%,/
Cc1ccc(/C(O)=C2/C(=O)C(=O)N(Cc3ccco3)C2c2cccs2)cc1 (configuration not stated),2.3%[57.1 µM],-19.2%,-1.9%,-25.6%[57.1 µM],8.3%,-16.1%
CCOC(=O)Cn1c(=O)cc(-c2ccccc2)c2c(C)nn(C)c21,12.1%[57.1 µM],/,-8.7%,18.2%[57.1 µM],9.8%,/
CCc1ccc(NC(=O)C(C)OC(=O)c2cccc(S(=O)(=O)N3CCc4ccccc4C3)c2)cc1 (configuration not stated),0.4%,89.1µM*,0.5%,19.8%,-3.6%,-5.5%
SMILES,TrxR1 substrate,Sfp PPTase inh,mIDH1 inhibitor,rTrxR1 inhibitor,VDR inhibitor,PLK1 PBD block
CCCN1C(=S)SC(C)(C)C1/[N+]([O-])=C/c1cccnc1 (configuration not stated),-11.2%,13.2%,-0.7%,-5.6%,-3.7%,23.8µM*
Cc1ccc(NC2=C(Cl)C(=O)c3ccccc3C2=O)cc1,-6.1%,15.9%,-3.9%,3.55µM*,-8.1%,-2.6%
Cc1ccc(NC(=O)C2(c3ccccc3)CCOCC2)cc1,1.3%[57.1 µM],20.6%,-3.1%,5.8%[57.1 µM],-15.4%,26.7µM*
Cc1onc(-c2ccccc2Cl)c1C(=O)Nc1sc2c(c1C#N)CCC2,-1.7%,17.8µM*,-4.4%,-4.0%,-11.0%,26.7µM*
Cc1ccc(N2CC(C(=O)Nc3nc4ccc(S(C)(=O)=O)cc4s3)CC2=O)cc1 (configuration not stated),-8.5%,44.7µM*,-1.9%,-5.9%,7.2%,-21.2%
CN1C(=O)c2c(sc3c2CC(C)(C)SC3)N2CCN=C12,7.6%,?,2.8%,-20.3%,1.6%,-7.7%
Cc1cc(C)cc(NC2=C(N)C(=O)c3ccccc3C2=O)c1,1.4%,17.9%,2.9%,3.3%,89.1µM*,-1.6%
O=C(Nc1ccccc1C(=O)N/N=C/c1ccco1)c1ccccc1Cl,-6.3%,19.2%,23.5%,2.3%,8.7%,2.6%
CCOc1ccccc1NC(=O)CCc1c(C)nc2c(c(C)nn2-c2ccccc2)c1C,11.0%,/,1.5%,10.0%,0.9%,/
COC(=O)Cc1c(C)c2ccc3c(c2oc1=O)CN(Cc1ccccc1OC)CO3,i,/,13.1%,39.8µM*,4.9%,/
[O-]/C(=C(\C(=S)NCc1ccc2c(c1)OCO2)[n+]1ccccc1)c1ccc(Cl)s1,-3.1%,39.8µM*,-1.7%,-5.5%,?,?
COc1c(/C=C2\SC(=Nc3ccccc3Cl)NC2=O)cccc1[N+](=O)[O-],-6.2%,-19.2%,9.7%,-0.7%,-17.2%,?
O=C1c2ccccc2C(=O)N1c1nc(-c2ccc(Cl)cc2)cs1,5.9%,/,/,43.6%[0.0914 µM],/,/
Cc1cccc(NC(=O)CSc2nc(-c3cccs3)cc(C(F)(F)F)c2C#N)c1C,29.6%,/,-15.9%,-4.7%,-9.0%,/
O=C(CSc1nc(N2CCCCC2)nc(N2CCCCC2)n1)c1ccccc1,3.7%[57.1 µM],-12.5%,0.2%,15.9%[57.1 µM],-2.6%,29.9µM*
COc1cc(NC(=O)c2cccc(NC3=NC4CS(=O)(=O)CC4S3)c2)cc(OC)c1OC (configuration not stated),-0.4%[57.1 µM],10.1%,3.5%,17.5%[57.1 µM],-8.5%,-8.0%
CCOc1ccc(S(=O)(=O)N/N=C(\C)c2ccc(OC)cc2OC)cc1,-2.1%,4.7%,-5.4%,7.1%[57.1 µM],?,15µM*
C/C=C/c1ccc(OCC(O)CNCCc2ccc(OC)cc2)c(OC)c1 (configuration not stated),1.8%,79.4µM*,16.3%,-3.0%,13.6%,-4.5%
Cc1ccc(S(=O)(=O)CNC(=S)c2cccc(C)c2)cc1,4.7%,3.4%,4.4%,?,3.8%,?

# Screening data from PubChem.
